# Inconclusive results are not listed. Active and inactive are the calls of the source. Rule for the calls: active = hit-call score of the fitted dose curve at least 0.9, where 1 is the maximum; inconclusive = response in the unintended direction; inactive = score below 0.9.
# Test system: frog Estrogen Receptor (ER1), gene 398734
# Assay: ATG_frER1_EcoTox2: Attagene TRANS-FACTORIAL EcoTox-2 HepG2 Assay for frog Estrogen Receptor (ER1)
# Description: ATG_EcoTox2 is a cell-based, multiplexed assay created by modifying the existing Attagene TRANS-FACTORIAL system to include a panel of nuclear receptors from some or all the following species: human (Homo sapiens), african clawed frog (Xenopus laevis), rainbow trout (Oncorhynchus mykiss), japanese medaka (Oryzias latipes), and zebrafish (Danio rerio). The ECOTOX2-FACTORIAL format uses HepG2, a human liver cell line, with measurements taken at 24 hours after chemical dosing in a 24-well plate. ATG_frER1_EcoTox2 is one of 29 assay components calculated in the ATG_EcoTox2 assay. It is designed to make measurements of mRNA induction, a form of inducible reporter, as detected with fluorescence intensity signals by Reverse transcription polymerase chain reaction (RT-PCR) and Capillary electrophoresis technology.The assay endpoint ATG_frER1_EcoTox2 was analyzed in the positive analysis fitting direction relative to DMSO as the negative control and baseline of activity. Using a type of inducible reporter, measures of mRNA for gain-of-signal activity can be used to understand the reporter gene at the transcription factor-level as they relate to the gene ER. Furthermore, this assay endpoint can be referred to as a primary readout, because this assay has produced multiple assay endpoints where this one serves a reporter gene function. To generalize the intended target to other relatable targets, this assay endpoint is annotated to the nuclear receptor intended target family, where the subfamily is steroidal.
# Human liver HepG2 cells are transiently transfected with multiple reporter transcription units (MRTUs) in 6-well plates using FuGene 6 reagent (Roche; 3 ml FuGene/1 mg DNA). The MRTU constructs are regulated by a cis-regulating element (promoter). Each RTU expresses a GAL4-UAS that regulates the transcription of a nearby target reporter gene sequence. A major difference between the CIS and TRANS system is that in CIS activities of endogenous TFs are measured, whereas the TRANS assay evaluates changes in activities of exogenous, chimeric NR-Gal4 proteins. […] At the end of 24 hour incubation, total RNA was isolated using TriZol reagent (Invitrogen). The isolated RNA is then reverse-transcribed using oligo(dT) primer and Mo-MLV reverse transcriptase (Invitrogen) with DNAse I (Ambion) treatment for 30 min. The one-tenth of the produced cDNA was amplified by PCR using Taq DNA polymerase (Invitrogen) and two reporter sequence-specific primers. […] The fragments were purified using Qiaquick PCR columns (Qiagen), analyzed on an ABI 3130xL genetic analyzer (Applied Biosystems) with peak positions identified by using a set of X-rhodamine (ROX)-labeled MapMarker1000 molecular weight standards (BioVentures). […]
SMILES,outcome,AC50
CCCCOCN(C(=O)CCl)c1c(CC)cccc1CC,inactive,–
O=S(=O)(O)C(F)(F)C(F)(F)C(F)(F)C(F)(F)C(F)(F)C(F)(F)F,inactive,–
O=P(Oc1ccccc1)(Oc1ccccc1)Oc1ccccc1,inactive,–
O=C(O)C(F)(F)C(F)(F)C(F)(F)C(F)(F)C(F)(F)C(F)(F)C(F)(F)F,–,75 µM (active)
